A549 tox – Nrf2 qHTS screen for inhibitors: counterscreen for cytotoxicity; A549 ARE-Fluc cells, CellTiter-Fluor viability, 18-24 h; Potency, µM (doses to about 46 µM), hits mostly inhibitors; actives 0.16% (n = 390,000)
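A549 ARE-Fluc cells in 5% FBS OPTI-MEM, 5000 cells/well, rested 2 h then exposed to compounds in concentration-response for 18-24 h at 37 °C. Viability by CellTiter-Fluor fluorescence (Ex 405/Em 525) after 30 min; luciferase luminescence (BugLite, 15 min, RT) read afterwards.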
ClpP mod – qHTS Assay for Activators of ClpP; ATP-dependent Clp protease proteolytic subunit (Bacillus subtilis (strain 168)), P80244; purified B. subtilis ClpP, FRET peptide cleavage, 20 min; Potency, µM (top dose mostly 57.5 µM); actives 1.9% (n = 340,000); AID 651965, 2013; active = well fitted falling curve with a large enough effect; inconclusive = small, poorly fitted or top-dose-only effect; inactive = no such curve, though single readings can be large or run the other way; also: the source files actives as falling curves though it sought activators and does not explain the sign; nearly all actives have a fitted effect of over 65% in size
Target sequence (P80244 whole entry, looked up): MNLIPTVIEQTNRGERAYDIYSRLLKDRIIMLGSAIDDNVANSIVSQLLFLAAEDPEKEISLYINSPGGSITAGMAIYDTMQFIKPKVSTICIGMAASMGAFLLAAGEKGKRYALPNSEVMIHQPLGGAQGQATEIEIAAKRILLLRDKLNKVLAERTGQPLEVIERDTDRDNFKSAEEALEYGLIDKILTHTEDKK
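ClpP 10 microg/mL final, pH 8 Tris/KCl buffer with BSA, glycerol, Tween-20; compound pinned in; FRET-FV substrate; RT 20 min; Ex320/Em430; ΔFRET vs ADEP 5.8 microM, DMSO, no enzyme.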
miR-21 reporter – qHTS Assay for Modulators of miRNAs and/orActivators of miR-21 | HeLa miR-21 FLuc reporter, luciferase, 48 h | Potency, µM (series often up to 38.3 µM), actives largely listed as activators | 340,000 tested, under 10 active | AID 2288, 2010;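 also: miR-21 action dims this reporter so a rising signal means less miR-21 action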
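HeLa miR-21-FLuc reporter line, endogenous miR-21; 2000 cells/well in DMEM/10% FBS; compound titration up to ~40uM final, 48 h, 37 degree Celsius; luciferase detection reagent, 15 min lysis, CCD luminescence.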
p53 reactivator – qHTS assay for re-activators of p53 using a Luc reporter; H1299 p53-A138V BP100-luciferase reporter, luminescence, 24 h; Potency, µM (series often up to 92.2 µM), actives largely listed as activators; actives 0.063% (n = 320,000); also: nearly all actives have a fitted effect of over 45% in size
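H1299 (p53-null), stable ts p53-A138V + BP100-Luc; 1000 cells/well, Opti-MEM/10% FBS; cpd 4 pt, 1:5; 24 h, 37 deg C, 5% CO2; detection reagent 10 min RT; luminescence.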
Nrf2 block – Nrf2 qHTS screen for inhibitors; A549 ARE-Fluc reporter, luciferase luminescence, 18-24 h; Potency, µM (top dose mostly 46 µM), actives largely listed as inhibitors; actives 2.1% (n = 360,000); also: nearly all actives have a fitted effect of over 60% in size
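A549 ARE_Fluc cells (5000/well, 5% FBS OPTI-MEM) pre-incubated 2 h, then treated with compounds 18-24 h at 37C/5% CO2 in concentration-response. CellTiter-Fluor viability read first; BugLite luciferase luminescence after 15 min at room temperature gives Nrf2 activity.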
Nrf2 ARE act – qHTS of Nrf2 Activators. Potency, µM (doses to about 46.1 µM), most hits filed as activators. AREc32 ARE-luciferase reporter (MCF7-derived line), luminescence, 24 h. actives 0.31% (n = 410,000); also: nearly all actives have a fitted effect of over 65% in size
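Quantitative high-throughput format: AREc32 reporter cells, 1000 per well, received compound by pin transfer and were incubated 24 hr at 37 deg C, 5% CO2, before Steady-Glo luminescence detection.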
Each line names hits and unclear results; the compound was inactive in the other large screens. Most compounds without a hit are left out; they make up all but 3.7% or so of the library. Unless noted, calls follow the shape of the dose curve; as a rule, active = well fitted curve in the direction sought with a large enough effect; inconclusive = small, poorly fitted or top-dose-only effect, or another doubt; inactive = no such curve, though single readings can be large; an effect the other way counts as inactive or inconclusive.

Cc1ccc(C(=O)CN2CCOCC2)cc1	none (no result: A549 tox, miR-21 reporter, p53 reactivator, Nrf2 block, Nrf2 ARE act)
Cc1cccc(C2=NCC(=O)N(CC(=O)NCc3ccco3)c3sc4c(c32)CCCC4)c1	miR-21 reporter inconclusive, Nrf2 block inconclusive
CC(C)Oc1ccc(CNC(=O)C2CCCN(S(=O)(=O)c3ccc4c(ccn4C)c3)C2)cc1 (configuration not stated)	miR-21 reporter inconclusive (no result: p53 reactivator, Nrf2 block)
COc1ccc(C(=O)C23CN4CN(CN(C4)C2)C3)cc1	none
COCCNC(=O)c1c(NC(=O)c2ccco2)n(Cc2ccccc2)c2nc3ccccc3nc12	ClpP mod 25µM
CC(C)n1c(=O)c(C=Nc2ccc(S(N)(=O)=O)cc2)c(O)n(Cc2ccco2)c1=O	none
N=C1/C(=C\c2ccc(OC(=O)c3ccccc3Cl)cc2)C(=O)N=C2SC(N3CCOCC3)=NN12	Nrf2 block inconclusive
CCOc1ccc(NC(=O)c2cc3c(C)nn(-c4ccccc4)c3s2)cc1	Nrf2 block inconclusive (no result: p53 reactivator)
Nc1c(C(=O)NCCN2CCOCC2)c2nc3ccccc3nc2n1Cc1ccccc1	none (no result: ClpP mod)
CCCCn1c(NC(=O)c2ccc(Br)o2)c(C(=O)OCC)c2nc3ccccc3nc21	Nrf2 block inconclusive (no result: ClpP mod)
O=C(NCCSc1c(-c2ccccc2)[nH]c2ccccc12)c1ccc(S(=O)(=O)N2CCOCC2)cc1	miR-21 reporter inconclusive (no result: p53 reactivator)
Nc1c(C(=O)NCCc2ccccc2)c2nc3ccccc3nc2n1CCN1CCOCC1	ClpP mod inconclusive
CCC(C)NC(=O)c1c(N)n(CC2CCCO2)c2nc3ccccc3nc12 (configuration not stated)	ClpP mod 35µM, Nrf2 block inconclusive
CC(C)n1c(=O)c(C=Nc2cccc([N+](=O)[O-])c2)c(O)n(CCc2ccccc2)c1=O	Nrf2 ARE act 11µM
CC(C)n1c(N2CCN(S(=O)(=O)c3cccc([N+](=O)[O-])c3)CC2)nc2ccccc21	p53 reactivator inconclusive (no result: ClpP mod)
COc1ccccc1N=Nc1ccc(N)c(C)c1	A549 tox inconclusive
CC(C)CCNC(=O)c1c(N)n(CC2CCCO2)c2nc3ccccc3nc12 (configuration not stated)	ClpP mod inconclusive, Nrf2 block inconclusive
C=CCNC(=O)c1c(N)n(Cc2ccco2)c2nc3ccccc3nc12	A549 tox inconclusive, ClpP mod 16µM, Nrf2 block inconclusive
COc1ccc(C(=O)Nc2nnc(S(=O)(=O)N(CC(C)C)c3ccc(C)cc3)s2)cc1OC	none (no result: p53 reactivator)
CC1Cc2cc(S(=O)(=O)N(Cc3ccccc3)C(C)C)ccc2N1C(=O)C1CCC1 (configuration not stated)	miR-21 reporter inconclusive, Nrf2 block inconclusive (no result: p53 reactivator)
Nc1c(C(=O)NCCN2CCOCC2)c2nc3ccccc3nc2n1Cc1ccco1	ClpP mod 16µM
COc1ccc(C(=O)Nc2sc3c(c2C(=O)O)CC(C)(C)OC3)cc1	Nrf2 block 8.2µM
COc1cccc(-n2nnc3c(sc4nc(C)cc(C)c43)c2=O)c1	Nrf2 block inconclusive (no result: p53 reactivator)
CCCCn1c(NS(=O)(=O)c2ccccc2)c(C(=O)OCC)c2nc3ccccc3nc21	A549 tox inconclusive, ClpP mod 28µM, miR-21 reporter inconclusive, Nrf2 block inconclusive
CCOC(=O)c1c(N)n(CCN2CCCCC2)c2nc3ccccc3nc12	A549 tox inconclusive, ClpP mod 32µM
CCCCn1c(N)c(C(=O)NCCN2CCOCC2)c2nc3ccccc3nc21	ClpP mod 11µM (no result: Nrf2 block)
COC1=C(C)C(=O)c2c(c(COC(N)=O)c3n2C[C@@H]2[C@@H]3N2C)C1=O (some centres not stated)	none (no result: A549 tox, miR-21 reporter, p53 reactivator, Nrf2 block, Nrf2 ARE act)
COc1ccc(C2=NCC(=O)N(CC(=O)NCc3ccco3)c3sc4c(c32)CCCC4)cc1	A549 tox inconclusive, Nrf2 block 21µM
Cc1oc(-c2cccs2)nc1CSCC(=O)N1CCC2(CC1)OCCO2	ClpP mod 1.4µM
